# Several values for one entry are separate records, joined by “and”; a condition that tells them apart may be missing. Equal values may be shown once. Results filed as inconclusive are left out. A call without a number means that no potency is given here. Some compounds were tested as several samples or in several runs, with calls that do not always agree. Activity calls are given as the source filed them. Unless noted, calls follow the shape of the dose curve; as a rule, active = well fitted curve in the direction sought with a large enough effect in the repeat runs; inconclusive = weak or mixed curves; inactive = no such curve, though single readings can be large; an effect the other way counts as inactive or inconclusive.
# Key:
# [1] = A CellTox Green Cytotoxicity Assay to monitor cytotoxicity in HEK293 cells - 32 hour (AID 1224881); also: nearly all actives have a fitted effect of over 40% in size
# Method in brief: (§1)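 Cytotoxicity was tracked continuously in HEK293 cells by a DNA-binding dye excluded from viable cells. Compounds were transferred in DMSO 5 h after seeding; fluorescence was recorded at intervals up to 40 h.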
# [2] = A CellTox Green Cytotoxicity Assay to monitor cytotoxicity in HepG2 cells - 0 hour (AID 1224882); also: nearly all actives have a fitted effect of over 35% in size; also: potency is read from the fitted curve at half-maximal effect
# Method in brief: (§2)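 Real-time, homogeneous cytotoxicity readout: dead-cell DNA staining by CellTox Green in HepG2 monolayers, fluorescence measured at timed intervals up to 40 h of continuous compound exposure.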
# [3] = A CellTox Green Cytotoxicity Assay to monitor cytotoxicity in HepG2 cells - 32 hour (AID 1224883); also: nearly all actives have a fitted effect of over 50% in size; also: potency is read from the fitted curve at half-maximal effect
# Method in brief: as §2
# [4] = A CellTox Green Cytotoxicity Assay to monitor cytotoxicity in HEK293 cells - 8 hour (AID 1224884); also: nearly all actives have a fitted effect of over 35% in size
# Method in brief: as §1
# [5] = qHTS RealTime-Glo MT Cell Viability Assay in HepG2 cells - 16 hour (AID 1224885); also: nearly all actives have a fitted effect of over 50% in size
# Method in brief: (§3)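 Cells + NanoLuc/prosubstrate dispensed (600 cells/well) → 5 h at 37 C/5% CO2 → compounds in DMSO transferred → 40 h incubation at 37 C, luminescence read at 0, 8, 16, 24, 32, 40 h.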
# [6] = qHTS RealTime-Glo MT Cell Viability Assay in HEK293 cells - 24 hour (AID 1224886); also: nearly all actives have a fitted effect of over 50% in size; also: potency is read from the fitted curve at half-maximal effect
# Method in brief: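 Tox21 10K qHTS, HEK293, 600 cells/well, RealTime-Glo reagent co-dispensed with cells; 5 h preincubation, compound by pintool, 37 C, luminescence at 0–40 h.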
# [7] = qHTS RealTime-Glo MT Cell Viability Assay in HEK293 cells - 8 hour (AID 1224887); also: nearly all actives have a fitted effect of over 50% in size; also: potency is read from the fitted curve at half-maximal effect
# Method in brief: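 Nonlytic bioluminescent viability monitoring. HEK293 at 600 cells/well with reagent; 5 h settle; compound transfer by pintool; plates held at 37 C and read at set time points.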
# [8] = A CellTox Green Cytotoxicity Assay to monitor cytotoxicity in HEK293 cells - 16 hour (AID 1224888); also: nearly all actives have a fitted effect of over 35% in size
# Method in brief: as §1
# [9] = A CellTox Green Cytotoxicity Assay to monitor cytotoxicity in HepG2 cells - 8 hour (AID 1224890); also: nearly all actives have a fitted effect of over 45% in size; also: potency is read from the fitted curve at half-maximal effect
# Method in brief: as §2
# [10] = qHTS assay to identify small molecule antagonists of the estrogen receptor alpha (ER-alpha) signaling pathway using the BG1 cell line in the presence of 0.1 nM 17-beta-estradiol - cell viability counter screen (AID 1259241); also: nearly all actives have a fitted effect of over 40% in size
# Method in brief: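 VM7Luc4E2 cells (endogenous ER-alpha, 4×ERE-luciferase), hormone-starved 5 days in charcoal-stripped FBS, were treated with compounds plus 0.1 nM 17beta-estradiol for 22 hr at 37C; viability read in same wells as CellTiter-Fluor live-cell protease fluorescence.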
# [11] = qHTS assay to identify small molecule antagonists of the androgen receptor (AR) signaling pathway using the MDA cell line in the presence of 0.5 nM R1881 - cell viability counter screen (AID 1259242); also: nearly all actives have a fitted effect of over 45% in size
# Method in brief: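 Cytotoxicity toward MDA-kb2 cells is measured by CellTiter-Fluor live-cell protease fluorescence after 16 hr compound exposure at 37C in the presence of 0.5 nM R1881 stimulator.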
# [12] = biological target: Estrogen receptor (Homo sapiens) (UniProt P03372); experiment: qHTS assay to identify small molecule antagonists of the estrogen receptor alpha (ER-alpha) signaling pathway using the BG1 cell line in the presence of 0.1 nM 17-beta-estradiol (AID 1259244); also: nearly all actives have a fitted effect of over 50% in size; also: potency is read from the fitted curve at half-maximal effect
# Sequence of Estrogen receptor (Homo sapiens) (P03372 whole entry, looked up): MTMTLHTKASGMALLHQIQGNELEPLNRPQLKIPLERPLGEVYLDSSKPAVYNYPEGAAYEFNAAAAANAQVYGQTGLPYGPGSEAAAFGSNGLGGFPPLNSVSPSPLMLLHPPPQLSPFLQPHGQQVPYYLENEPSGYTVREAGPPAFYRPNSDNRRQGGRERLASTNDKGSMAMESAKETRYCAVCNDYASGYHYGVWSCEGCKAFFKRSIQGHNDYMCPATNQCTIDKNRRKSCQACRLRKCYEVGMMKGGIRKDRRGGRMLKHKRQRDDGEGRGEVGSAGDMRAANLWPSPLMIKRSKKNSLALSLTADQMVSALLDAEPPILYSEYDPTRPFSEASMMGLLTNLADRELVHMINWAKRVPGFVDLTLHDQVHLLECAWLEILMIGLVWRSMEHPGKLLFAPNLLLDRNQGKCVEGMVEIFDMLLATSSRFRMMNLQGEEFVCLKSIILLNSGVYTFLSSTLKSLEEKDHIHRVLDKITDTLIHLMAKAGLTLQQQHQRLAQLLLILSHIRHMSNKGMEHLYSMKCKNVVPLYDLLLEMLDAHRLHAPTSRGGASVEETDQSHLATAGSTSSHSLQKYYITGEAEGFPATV
# Method in brief: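 After 5 days in hormone-depleted medium (charcoal-stripped serum, no phenol red), VM7Luc4E2 cells were seeded, incubated 24 h, then co-treated with compound and 0.1 nM (final) estradiol for 22 h before luminescence detection.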
# [13] = qHTS assay to identify small molecule HDAC inhibitors (AID 1259364); also: top concentration of the series differs between compounds; nearly all actives have a fitted effect of over 45% in size
# Method in brief: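 Homogeneous cell-based luminescent assay of endogenous class I/II HDAC activity; HCT-116 cells, 2 h compound exposure, 30 min HDAC-Glo development at RT.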
# [14] = qHTS assay to identify small molecule HDAC inhibitors - cell viability counter screen (AID 1259365)
# Method in brief: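 Wild-type HCT-116 cells were seeded at 1,500 per well, incubated overnight at 37 C, then exposed to compounds in DMSO for 2hr. Viability was read by CellTiter-Glo luminescence after 30min at room temperature.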
# [15] = qHTS assay to identify small molecule agonists of the sonic hedgehog signaling (Shh) pathway - cell viability counter screen (AID 1259366); also: nearly all actives have a fitted effect of over 50% in size
# Method in brief: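 NIH/3T3-derived 3T3 Gli1-Luc cells (stable Gli1-responsive firefly luciferase reporter) were seeded, rested 4 hr at 37 C/5% CO2, then exposed to compounds in DMSO for 24 hr; viability was read by CellTiter-Fluor fluorescence in the same wells.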
# [16] = qHTS assay to identify small molecule antagonists of the sonic hedgehog signaling (Shh) pathway - cell viability counter screen (AID 1259367); also: nearly all actives have a fitted effect of over 55% in size; also: potency is read from the fitted curve at half-maximal effect
# Method in brief: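 Using CellTiter-Fluor, viability of Gli1-Luc reporter 3T3 cells is read by fluorescence in the wells used for the Shh luciferase assay. Treatment lasts 23 hr with conditioned medium, then reagent 1 hr at 37C.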
# [17] = qHTS assay to identify small molecule agonists of the sonic hedgehog signaling (Shh) pathway (AID 1259368; calls by dose curve; also: series mostly up to about 92 µM; nearly all actives have a fitted effect of over 15% in size)
# Method in brief: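 Steps: seed 3T3 Gli1-Luc cells, incubate 4 hr at 37 C, pin-transfer compounds in DMSO alongside a positive control, incubate 24 hr, add luciferase detection reagent, wait 30 min at room temperature, read luminescence.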
# [18] = qHTS RealTime-Glo MT Cell Viability Assay in HepG2 cells - 0 hour (AID 1224889); also: nearly all actives have a fitted effect of over 50% in size
# Method in brief: as §3
# [19] = biological target: Androgen receptor (Homo sapiens) (UniProt P10275); experiment: qHTS assay to identify small molecule antagonists of the androgen receptor (AR) signaling pathway using the MDA cell line in the presence of 0.5 nM R1881 (AID 1259243); also: nearly all actives have a fitted effect of over 50% in size; also: potency is read from the fitted curve at half-maximal effect
# Sequence of Androgen receptor (Homo sapiens) (P10275 whole entry, looked up): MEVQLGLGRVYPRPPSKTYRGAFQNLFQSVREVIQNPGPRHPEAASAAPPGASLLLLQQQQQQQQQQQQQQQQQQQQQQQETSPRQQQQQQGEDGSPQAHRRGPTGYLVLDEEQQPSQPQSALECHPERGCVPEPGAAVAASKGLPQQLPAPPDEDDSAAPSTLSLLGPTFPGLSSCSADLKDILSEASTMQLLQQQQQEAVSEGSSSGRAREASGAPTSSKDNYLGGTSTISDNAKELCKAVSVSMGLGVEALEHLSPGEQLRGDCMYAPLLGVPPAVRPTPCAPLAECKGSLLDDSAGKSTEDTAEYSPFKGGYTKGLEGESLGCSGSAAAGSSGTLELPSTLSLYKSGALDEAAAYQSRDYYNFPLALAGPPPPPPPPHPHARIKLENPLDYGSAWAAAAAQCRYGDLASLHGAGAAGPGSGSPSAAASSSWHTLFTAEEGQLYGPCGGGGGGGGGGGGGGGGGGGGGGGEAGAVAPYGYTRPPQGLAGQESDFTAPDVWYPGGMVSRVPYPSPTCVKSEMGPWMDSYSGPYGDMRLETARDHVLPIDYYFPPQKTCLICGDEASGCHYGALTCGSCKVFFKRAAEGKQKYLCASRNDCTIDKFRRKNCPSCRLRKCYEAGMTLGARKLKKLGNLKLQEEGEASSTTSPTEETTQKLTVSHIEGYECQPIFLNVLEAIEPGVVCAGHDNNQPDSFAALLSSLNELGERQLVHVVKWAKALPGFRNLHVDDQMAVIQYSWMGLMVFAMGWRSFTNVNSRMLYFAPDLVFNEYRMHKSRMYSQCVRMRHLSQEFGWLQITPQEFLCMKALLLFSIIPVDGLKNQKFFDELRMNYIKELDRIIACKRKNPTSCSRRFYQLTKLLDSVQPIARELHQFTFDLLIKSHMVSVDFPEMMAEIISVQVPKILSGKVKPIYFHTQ
# Method in brief: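 Steps: seed MDA-kb2 cells, incubate 5 hr at 37C; pin-transfer compounds in DMSO; add R1881 to 0.5 nM final; incubate 16 hr; add ONE-Glo, wait 30 min at room temperature; read luminescence.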
# [20] = qHTS assay to identify small molecule phospholipidosis (PLD) inducers (AID 1259344; active = well fitted curve in the direction sought with a large enough effect; an effect the other way counts as inactive or inconclusive)
# Method in brief: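 Fluorescent phospholipid staining (LipidTOX Red) measured by automated microscopy in fixed HepG2 cells after 24 h treatment; nuclei counterstained with Hoechst 33342; amiodarone as reference inducer.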
SMILES,Potency [1],Potency [2],Potency [3],Potency [4],Potency [5],Potency [6],Potency [7],Potency [8],Potency [9],Potency [10],Potency [11],Potency [12],Potency [13],outcome [14],Potency [15],Potency [16],Potency [17],Potency [18],Potency [19],Potency [20]
CC(CCC(=O)O)(c1ccc(O)cc1)c1ccc(O)cc1,inactive,inactive,inactive,inactive,inactive,inactive,inactive,inactive,inactive,inactive,inactive,inactive,inactive,inactive,inactive,inactive,inactive,–,–,–
CC(C)OC(=O)C(C)(C)Oc1ccc(C(=O)c2ccc(Cl)cc2)cc1,inactive,inactive,inactive,inactive,inactive,–,24.5 µM (active) and 16.9 µM (active),inactive,inactive,inactive,inactive,61.1 µM (active) and inactive,inactive,–,inactive,inactive,inactive,inactive,43.3 µM (active) and 29.8 µM (active),inactive
Cc1cccc([N+](=O)[O-])c1C,inactive,inactive,inactive,inactive,inactive,–,inactive,inactive,inactive,inactive,inactive,inactive,inactive,inactive,inactive,inactive,inactive,inactive,inactive,–
CCCCNS(=O)(=O)c1ccccc1,inactive,inactive,inactive,inactive,inactive,inactive and 6.16 µM (active),inactive,inactive,inactive,inactive,inactive,inactive,inactive,inactive,inactive,inactive,inactive,–,–,–
Clc1nc(Cl)c(Cl)c(Cl)c1Cl,inactive,inactive,inactive,inactive,inactive,inactive,inactive,inactive,inactive,inactive,inactive,–,inactive,inactive,inactive,inactive,inactive,–,–,–
CCCCOCCOCCOCCO,inactive,inactive,inactive,inactive,inactive,–,inactive,inactive,inactive,inactive,inactive,inactive,inactive,inactive,inactive,inactive,inactive,inactive,–,–
CCC(C)CO (stereo not drawn),inactive,inactive and 43.6 µM (active),inactive and 43.6 µM (active),inactive,inactive,inactive and 24.5 µM (active),inactive,inactive,inactive and 49 µM (active),inactive,inactive,inactive,inactive,inactive,inactive,inactive,inactive,–,–,–
c1ccncc1,inactive,inactive,inactive,inactive,inactive,inactive,inactive,inactive,inactive,inactive,inactive,inactive,inactive,inactive,inactive,inactive,inactive,–,–,–
COc1cc([C@@H]2c3cc4c(cc3[C@H](O)[C@H]3COC(=O)[C@H]23)OCO4)cc(OC)c1OC,inactive,inactive,inactive,inactive,inactive,–,inactive,inactive,inactive,inactive,inactive,–,inactive,inactive,inactive,106 nM (active),inactive,inactive,inactive,–
COc1ccccc1/C=C/C=O,inactive,inactive,inactive,inactive,inactive,–,inactive,inactive,inactive,inactive,inactive,inactive,inactive,inactive,inactive,inactive,inactive,inactive,–,–
O=C=Nc1ccc(Cc2ccc(N=C=O)cc2)cc1,inactive,inactive,inactive,inactive,inactive,inactive,inactive,inactive,inactive,inactive,inactive,–,inactive,inactive,inactive,inactive,inactive,–,–,–
CC(=O)c1ccccn1,inactive,inactive,inactive,inactive,inactive,inactive,inactive,inactive,inactive,inactive,inactive,–,inactive,inactive,inactive,inactive,inactive,–,–,–

# Reference: PubChem BioAssay (Tox21)
